The list is not random: actives were taken first. Their share in the collection is about 6.7%.
T cruzi growth-1 – inhibitors of T. cruzi proliferation. T. cruzi beta-gal in NIH3T3, GalScreen luminescence, 90 h. inhibition, % at 8.34 µM. 77,000 compounds, 5.9% hits;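 active means mean inhibition above about 93%, with at least 55% of replicates each passing it, limit read from the data, passing the limit was not always enough; inconclusive means only one of those two conditions holds; inactive means neither condition holds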
C diff growth – C. difficile growth inhibition. Clostridium difficile clinical isolate growth, OD600, 24 h; stronger effect = lower value. growth activity, negative = inhibition, % at 16 µg/mL (by protocol). 86,000 compounds, 0.25% hits;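 active means mean growth activity at or below -80% and every replicate also at or below -80%; inconclusive means mean at or below -80% but some replicate above -80%; inactive means mean growth activity above -80%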
Pf Dd2 inh – blocks growth of Plasmodium falciparum Dd2 parasites; P. falciparum Dd2 growth, SYBR Green, 72 h; stronger effect = lower value; activity change, % at 10 µM; 94,000 compounds, 2.3% hits; AID 1159554; in the data active means activity change below about -80%; inconclusive means no clear call, values can overlap the other calls
T cruzi growth-2 – Trypanosoma cruzi proliferation inhibition; AID 651739; shares compounds with T cruzi growth-1; 5,600 compounds, 72% hits; inhibition, % at 8.35 µM; T. cruzi beta-gal in NIH3T3, GalScreen luminescence, 90 h;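 active means mean replicate inhibition above about 95% and at least 55% of replicates individually reaching it, limit read from the data; inconclusive means only one of the two criteria is met; inactive means neither criterion is met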
T cruzi growth-3 – inhibitors of T. cruzi proliferation | inhibition, % at 2.09 µM | T. cruzi beta-gal in NIH3T3, GalScreen luminescence, 90 h | 5,600 compounds, 21% hits | shares compounds with T cruzi growth-1;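 active means mean inhibition above about 95%, with at least 55% of replicates also reaching it, limit read from the data; inconclusive means meets just one of the two conditions; inactive means meets neither condition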
3T3 cytotox – NIH/3T3 (mouse) viability loss | shares compounds with T cruzi growth-1 | cytotoxicity (signal decrease), % at 8.35 µM | 5,600 compounds, 14% hits | NIH/3T3 viability, CellTiter-Glo ATP luminescence, 90 h;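 active means mean signal decrease across replicates above about 35% based on untreated-well scatter, with enough replicates individually passing, limit read from the data; inconclusive means no rule stated though some were filed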
NIH3T3 tox 2 – cytotoxicity in mouse NIH/3T3 fibroblasts | inhibition, % at 24.9 µM | AID 651744 | shares compounds with T cruzi growth-1 | NIH/3T3 viability, CellTiter-Glo ATP luminescence, 90 h | 5,600 compounds, 56% hits;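 active means mean loss of cell viability signal at or above a set limit, and enough replicates individually reaching it; inconclusive means meets only the mean limit or only the replicate share; inactive means meets neither condition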
Of the large screens only hits and unclear results are named; the others gave an inactive call (follow-up assays come after a bar, where shown).

O=C(NCc1ccc2c(c1)OCO2)[C@@H]1[C@@H](CO)[C@@H]2Cn3c(cccc3=O)[C@H]1N2Cc1cccnc1	none (no result: C diff growth, Pf Dd2 inh)
CC(C)CC#Cc1ccc2c(c1)O[C@@H](CN(C)C(=O)Cc1cccnc1)[C@H](C)CN([C@@H](C)CO)S2(=O)=O	none (no result: T cruzi growth-1)
C[C@@H]1CN([C@@H](C)CO)S(=O)(=O)c2ccc(-c3cccnc3)cc2O[C@H]1CN(C)C(=O)C1CC1	none (no result: C diff growth)
Cc1cc(C(=O)Nc2cccc3c2O[C@@H](CN(C)S(C)(=O)=O)[C@@H](C)CN([C@@H](C)CO)C3=O)n(C)n1	none
C[C@@H]1CN([C@@H](C)CO)C(=O)Cc2cc(NC(=O)c3ccncc3)ccc2O[C@@H]1CN(C)C(=O)Nc1ccccc1	none (no result: T cruzi growth-1)
O=C(C[C@@H]1CC[C@H]2[C@@H](COC[C@@H](O)CN2C(=O)Cc2ccccc2)O1)NC1CCCC1	none
CC(=O)N(C)C[C@@H]1Oc2ncc(-c3cccc(C#N)c3)cc2C(=O)N([C@H](C)CO)C[C@@H]1C	none
CNC[C@H]1OCCCC[C@H](C)Oc2ccc(NS(C)(=O)=O)cc2C(=O)N([C@@H](C)CO)C[C@@H]1C	T cruzi growth-1 100.8 | T cruzi growth-2 inactive | T cruzi growth-3 inactive | 3T3 cytotox inactive | NIH3T3 tox 2 inactive
O=C([C@H]1N[C@H]2c3ccc(/C=C/c4ccccc4)c(=O)n3C[C@H]2[C@@H]1CO)N1CCCCC1	T cruzi growth-1 active (no result: Pf Dd2 inh) | T cruzi growth-2 inactive | T cruzi growth-3 inactive | 3T3 cytotox inactive | NIH3T3 tox 2 inactive
O=C(Nc1ccccc1Cl)N1C[C@H]2[C@@H](c3ccccc31)[C@H](CO)N2Cc1ccccc1	T cruzi growth-1 100 | T cruzi growth-2 inactive | T cruzi growth-3 inactive | 3T3 cytotox inactive | NIH3T3 tox 2 inactive
C[C@@H]1CN([C@@H](C)CO)C(=O)c2cc(NC(=O)CCC(F)(F)F)ccc2O[C@H]1CN(C)C(=O)NC1CCCCC1	none
CN(C)C(=O)c1cccc(-c2ccc([C@@H]3[C@H]4CN(C(=O)C5CCCC5)CCCCN4[C@H]3CO)cc2)c1	none
C[C@H](CO)N1C[C@H](C)[C@H](CN(C)C(=O)CN(C)C)Oc2ncc(C#Cc3cccnc3)cc2C1=O	none (no result: T cruzi growth-1)
C[C@@H]1CN([C@H](C)CO)C(=O)c2cccc(NC(=O)c3ccc(-c4nccs4)cc3)c2O[C@H]1CN(C)S(=O)(=O)c1ccc(F)cc1	none
C=CC[C@]12N=C(c3ccc(OCCCO)cc3)O[C@H]1c1ccccc1CN(Cc1ccccc1)C2=O	none (no result: T cruzi growth-1, Pf Dd2 inh)
Cc1ccc(-c2ccc3c(c2)O[C@H](CN(C)Cc2ccncc2)[C@H](C)CN([C@H](C)CO)S3(=O)=O)cc1	T cruzi growth-1 109 | T cruzi growth-2 98 | T cruzi growth-3 inactive | 3T3 cytotox 49 | NIH3T3 tox 2 47
COc1ccc(NC(=O)Nc2ccc3c(c2)C(=O)N([C@@H](C)CO)C[C@H](C)[C@H](CN(C)S(=O)(=O)c2ccc(C)cc2)OCCCC[C@H](C)O3)cc1	T cruzi growth-1 103.6 (no result: C diff growth) | T cruzi growth-2 111.3 | T cruzi growth-3 inactive | 3T3 cytotox inactive | NIH3T3 tox 2 inactive
C[C@@H]1CN([C@H](C)CO)S(=O)(=O)c2ccc(C#CCC3CCCC3)cc2O[C@@H]1CN(C)C(=O)c1ccccn1	T cruzi growth-1 110 | T cruzi growth-2 100 | T cruzi growth-3 inactive | 3T3 cytotox 51 | NIH3T3 tox 2 104
C[C@H](CO)N1C[C@H](C)[C@H](CN(C)S(=O)(=O)c2cccs2)OCCCC[C@H](C)Oc2ccc(NC(=O)NC3CCCCC3)cc2C1=O	T cruzi growth-1 101 | T cruzi growth-2 inactive | T cruzi growth-3 inactive | 3T3 cytotox inactive | NIH3T3 tox 2 inactive
CC(C)CC#Cc1cnc2c(c1)C(=O)N([C@@H](C)CO)C[C@H](C)[C@@H](CN(C)C(=O)c1cnccn1)O2	none
CCCC#Cc1cnc2c(c1)C(=O)N([C@@H](C)CO)C[C@@H](C)[C@H](CN(C)C(=O)Nc1ccccc1F)O2	T cruzi growth-1 inconclusive | T cruzi growth-2 115 | T cruzi growth-3 inactive | 3T3 cytotox inactive | NIH3T3 tox 2 39
COc1ccc(S(=O)(=O)N(C)C[C@H]2OCCCC[C@@H](C)Oc3ccc(NC(=O)Nc4ccccc4)cc3C(=O)N([C@@H](C)CO)C[C@@H]2C)cc1	T cruzi growth-1 100 | T cruzi growth-2 112 | T cruzi growth-3 inactive | 3T3 cytotox inactive | NIH3T3 tox 2 inconclusive
O=C(C1CCCCC1)N1C[C@@H]2[C@H](c3ccccc31)[C@H](CO)N2Cc1ccccc1Cl	T cruzi growth-1 105 | T cruzi growth-2 99 | T cruzi growth-3 inactive | 3T3 cytotox inactive | NIH3T3 tox 2 inactive
CCNC(=O)[C@@H]1[C@@H](CO)[C@@H]2Cn3c(ccc(-c4ccccc4)c3=O)[C@@H]2N1Cc1ccc2c(c1)OCO2	T cruzi growth-1 102 | T cruzi growth-2 101 | T cruzi growth-3 inactive | 3T3 cytotox inactive | NIH3T3 tox 2 inactive
CC(C)C#Cc1ccc2c(c1)O[C@H](CN(C)C(=O)Nc1ccccc1)[C@@H](C)CN([C@@H](C)CO)S2(=O)=O	none (no result: T cruzi growth-1)
CN1c2ccc(-c3cccc(C#N)c3)cc2[C@H]2[C@H](CCN2C(=O)C2CCC2)[C@H]1CO	none
O=C(Cc1cccnc1)N1CC(=O)N2[C@H](C1)[C@@H](c1ccc(C3=CCCCC3)cc1)[C@@H]2CO	none (no result: T cruzi growth-1)
C[C@H](CO)N1C[C@H](C)[C@@H](CN(C)Cc2ccc(C(F)(F)F)cc2)Oc2ccc(NS(=O)(=O)c3ccc(Cl)cc3)cc2C1=O	none
Cc1ccc(S(=O)(=O)N(C)C[C@H]2OCCCC[C@@H](C)Oc3ccc(NS(=O)(=O)c4ccc(Cl)cc4)cc3C(=O)N([C@H](C)CO)C[C@@H]2C)cc1	none
C[C@@H]1CN([C@@H](C)CO)C(=O)c2cc(NS(=O)(=O)c3ccc(F)cc3)ccc2O[C@@H](C)CCCCO[C@H]1CN(C)Cc1ccc2c(c1)OCO2	none (no result: C diff growth)
O=C(C[C@@H]1CC[C@@H]2[C@H](COC[C@H](O)CN2CCC(F)(F)F)O1)NCC1CCCCC1	T cruzi growth-1 117 | T cruzi growth-2 inactive | T cruzi growth-3 inactive | 3T3 cytotox inactive | NIH3T3 tox 2 inactive
Cc1ccc(S(=O)(=O)N(C)C[C@H]2OCCCC[C@H](C)Oc3ccc(NC(=O)Nc4ccc(C(F)(F)F)cc4)cc3C(=O)N([C@H](C)CO)C[C@H]2C)cc1	none (no result: T cruzi growth-1)
C[C@H](CO)N1C[C@H](C)[C@H](CN(C)C(=O)Nc2cc(F)ccc2F)Oc2cc(-c3cccc(F)c3)ccc2S1(=O)=O	none
C[C@@H]1CCCCO[C@@H](CN(C)Cc2ccccc2)[C@@H](C)CN([C@H](C)CO)C(=O)c2cc(NC(=O)Nc3cccc4ccccc34)ccc2O1	none (no result: T cruzi growth-1)
C[C@H]1CN([C@@H](C)CO)C(=O)Cc2cc(NC(=O)CCCCCC(=O)Nc3ccccc3N)ccc2O[C@H]1CN(C)Cc1ccc(C(F)(F)F)cc1	none

Bioassay records as filed in PubChem.
